Structures are written as SMILES. Records with an inconclusive call do not appear. Calls of active or inactive are those of the source. Rule for the calls: active = hit-call score of the fitted dose curve at least 0.9, where 1 is the maximum; inconclusive = response in the unintended direction; inactive = score below 0.9.

For this experiment, the target named is Estrogen receptor (Homo sapiens) (UniProt P03372). In words: ERF_TW_NR_COA_hESR1: Eurofins (ERF) Nuclear Receptor (NR) Functional Coactivator Assay for human Estrogen Receptor alpha (ERa) Agonism. As to the method: ERF_TW_NR_COA_hESR1 is a biochemical, single-readout assay that uses extracted gene-proteins in a cell-free assay. Measurements were taken 0.16 hours after chemical dosing in a 96-well plate. See ERalpha Human Estrogen NHR Functional Agonist Coactivator Assay, Panlabs.ERF_TW_NR_COA_hESR1 is an assay component calculated from the ERF_TW_NR_COA_hESR1 assay. It is designed to measure FRET using a type of binding reporter as detected by fluorescence intensity of estriol with fluorimetry technology.Data from the assay component ERF_TW_NR_COA_hESR1 was analyzed at the assay endpoint, ERF_TW_NR_COA_hESR1, in the positive analysis fitting direction relative to DMSO as the negative control and baseline of activity. Using a type of binding reporter, gain-of-signal activity can be used to understand changes in binding as they relate to gene ESR1. To generalize the intended target to other relatable targets, this assay endpoint is annotated to the nuclear receptor intended target family, where the subfamily is steroid.
Estrogen receptor (Homo sapiens), sequence (P03372 whole entry, looked up): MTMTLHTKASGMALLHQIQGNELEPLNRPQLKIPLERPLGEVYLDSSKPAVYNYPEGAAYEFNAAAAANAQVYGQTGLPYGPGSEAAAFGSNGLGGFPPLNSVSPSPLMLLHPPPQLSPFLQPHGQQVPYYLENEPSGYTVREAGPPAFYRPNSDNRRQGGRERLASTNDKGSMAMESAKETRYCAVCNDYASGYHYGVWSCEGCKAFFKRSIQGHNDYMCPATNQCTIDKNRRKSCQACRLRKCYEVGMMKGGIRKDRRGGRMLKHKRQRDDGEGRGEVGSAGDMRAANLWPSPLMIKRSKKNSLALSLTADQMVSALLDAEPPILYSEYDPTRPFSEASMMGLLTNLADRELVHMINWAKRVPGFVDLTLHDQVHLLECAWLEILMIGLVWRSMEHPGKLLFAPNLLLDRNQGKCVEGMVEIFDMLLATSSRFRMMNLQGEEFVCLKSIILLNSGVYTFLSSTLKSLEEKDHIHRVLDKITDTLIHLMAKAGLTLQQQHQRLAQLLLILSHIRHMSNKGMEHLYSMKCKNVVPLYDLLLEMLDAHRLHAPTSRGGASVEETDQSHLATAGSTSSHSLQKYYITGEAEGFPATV
Test compound and/or vehicle is incubated with the 7 nM estrogen receptor alpha (ERalpha)-LBD and coactivator peptide for 10 minutes at RT. Determination of the amount of complex formed is read spectrofluorimetrically at 520 nm/490 nm. Test compound-induced increase fluorescence by 50 percent or more (>/=50%) relative to the 1 uM Estriol response indicates possible ERalpha receptor agonist activity.
As to `O=C(CC(=O)C(F)(F)C(F)(F)C(F)(F)F)c1cccs1`, the result was inactive. For the compound `OCCC(F)(F)C(F)(F)C(F)(F)C(F)(F)C(F)(F)C(F)(F)F`, the AC50 (in general, the concentration at which the activity in the assay is half-maximal) is 50.2 µM (active). In the case of `FC(F)(F)C(F)(F)C(F)(F)C(F)(F)C(F)(F)C(F)(F)I`, the AC50 was 4.11 µM (active). Take `C=CC(=O)OCC(F)(F)C(F)(F)C(F)(F)C(F)(F)C(F)(F)C(F)(F)C(F)(F)C(F)F`: the AC50 was 37.5 µM (active). With `OCCCC(F)(F)C(F)(F)C(F)(F)C(F)(F)C(F)(F)C(F)(F)C(F)(F)F`, the AC50 is 43.3 µM (active). As for `OCCC(F)(F)C(F)(F)C(F)(F)C(F)(F)C(F)(F)C(F)(F)C(F)(F)C(F)(F)F`, the compound was classed as inactive. As to `N=C(N)C(F)(F)C(F)(F)C(F)(F)C(F)(F)C(F)(F)C(F)(F)C(F)(F)F`, the compound was classed as inactive. Consider `FC(F)(I)C(F)(F)C(F)(F)C(F)(F)I`, for which the outcome was inactive.

Take `OCC(F)(F)C(F)(F)C(F)(F)C(F)(F)C(F)(F)C(F)(F)C(F)(F)C(F)(F)CO`: the AC50 is 0.467 µM (active).

With `O=P(O)(O)OCCC(F)(F)C(F)(F)C(F)(F)C(F)(F)C(F)(F)C(F)(F)F`, the AC50 is 9.12 µM (active). In the case of `FC(F)(I)C(F)(F)C(F)(F)C(F)(F)C(F)(F)C(F)(F)I`, the AC50 is 7.81 µM (active). Regarding `NC(=O)C(F)(F)C(F)(F)C(F)(F)C(F)(F)C(F)(F)C(F)(F)C(F)(F)F`, the outcome was inactive. Consider `OCC(F)(F)C(F)(F)C(F)(F)C(F)(F)C(F)(F)C(F)(F)CO`, for which the concentration at half-maximal activity (AC50) was 1.53 µM (active).

Source of the values: PubChem BioAssay AID2284377 (EPA ToxCast).
